Results on 5 compounds are retold here after PubChem BioAssay.

Activity calls are given as the source filed them.

A short description of experiment [1]: small molecules captured by biotinylated probe aFSTL3 – biochemical, small-molecule microarray, fluorescence 635/667, stem cell growth factor project, primary screen (AID 1064).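 Also: measures binding of the biotinylated anti-FSTL3 antibody to printed compounds.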 As to conditions: higher = more signal.
The nature of experiment [2]: binders from COS7 lysate, DM2A8 probe, primary screen, torsin A project, cell lysate, small-molecule microarray, fluorescence 635/667 (AID 1065). As to conditions: higher = more signal, COS7 lysate expressing mutant human TOR1A.
Experiment [3] in a line: small molecules captured by biotinylated probe aFGF2 – biochemical, small-molecule microarray, fluorescence 635/667, stem cell growth factor project, primary screen (AID 1067).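 Also: measures binding of biotinylated aFGF2 protein to printed compounds on slides; z-score merges feature fluorescence and signal-to-noise across triplicate slides.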 To be noted: higher = more signal.
Experiment [4] is described as follows: small molecules captured by biotinylated probe aFGF10 – biochemical, small-molecule microarray, fluorescence 635/667, stem cell growth factor project, primary screen (AID 1071).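 Also: score merges 667 nm spot intensity and signal to noise from triplicate slides.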 As to conditions: higher = more signal.
Experiment [5] concerns the target Neurogenic locus notch homolog protein 2 (Homo sapiens) (UniProt Q04721). The experiment is described as follows: small molecules binding Notch2 protein – biochemical, small-molecule microarray, 635 nm fluorescence, stem cell growth factors, primary screen (AID 1073). As to conditions: higher = more signal.
The target in experiment [6] is Pro-neuregulin-1, membrane-bound isoform (Homo sapiens) (UniProt Q02297). The experiment is described as follows: small molecules binding neuregulin-1 protein – biochemical, small-molecule microarray, fluorescence 635/667, psychiatric disease protein project, primary screen (AID 1075).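 Also: score combines 667 nm spot fluorescence with signal to noise.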 To be noted: NRG1 binding, 635 nm fluorescence, higher = more signal.
Experiment [7] has as its system Neuregulin-1 EGF-like domain. The experiment is described as follows: small molecules binding NRG1 EGF domain – biochemical, small-molecule microarray, 635 nm fluorescence, primary screen (AID 1081).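 Also: binding of the protein to compounds printed on small-molecule microarray slides.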 To be noted: higher = more signal.
Experiment [8] can be described thus: FRG1 expression reporter modulators in myotubes – cell-based, C2C12 myotubes, firefly/Renilla luciferase, luminescence, FRG1 inhibition for FSHD, primary screen (AID 1084). To be noted: FRG1 promoter luciferase, higher = more signal, called active from +8 up or from −8 down.
The nature of experiment [9]: small molecules captured by biotinylated probe aFST – biochemical, small-molecule microarray, fluorescence 635/667, stem cell growth factor project, primary screen (AID 1086).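 Also: score merges 667 nm fluorescence with signal-to-noise of each printed compound spot.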 As to conditions: higher = more signal.
Experiment [10] in a line: binders of probe aHhip on microarray, primary screen, stem cell growth factor project, biochemical, small-molecule microarray, fluorescence 635/667 (AID 1087).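 Also: score merges spot fluorescence at 667nm with spot signal to noise ratio.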 To be noted: higher = more signal.
The subject of experiment [11] is PRMT1 (protein arginine N-methyltransferase 1). The experiment can be described thus: small molecules binding arginine methyltransferase PRMT1 – biochemical, small-molecule microarray, 635 nm fluorescence, primary screen (AID 1088).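 Also: binding of Prmt1 protein to compounds spotted on small-molecule microarray slides.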 As to conditions: higher = more signal.
Experiment [12] can be described thus: growth effects on S. cerevisiae YJM789 – YJM789 clinical isolate, OD600, 24 h, basal, primary screen (AID 1089).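 Also: growth of clinical yeast isolate S. cerevisiae YJM 789 seeded 1000 cells per well; test concentration not given here.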 To be noted: higher = more signal, called active from +8 up or from −8 down.
A short description of experiment [13]: S. pombe growth modifiers, basal conditions – strain 972, OD600, 24 h, no modulator, primary screen (AID 1090).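 Also: basal condition with compound alone and no growth modifier present; test concentration not given here.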 To be noted: S. pombe 972 growth, higher = more signal, called active from +8 up or from −8 down.
The nature of experiment [14]: budding yeast growth modifiers under rapamycin – strain BY4716, OD600, 96 h, primary screen (AID 1091). Also: test concentration not given here. To be noted: S. cerevisiae BY4716 + rapamycin, higher = more signal, called active from +8 up or from −8 down.
Experiment [15] addresses Torsin-1A-interacting protein 2 (Homo sapiens) (UniProt Q8NFQ8). The experiment is described as follows: small molecules binding lysate-expressed LULL1 – cell lysate, human LULL1 lysate, 635/667 nm fluorescence, primary screen (AID 1092).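 Also: probe is lysate of COS7 cells overexpressing human LULL1; score merges per-feature 667 nm fluorescence with signal-to-noise.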 To be noted: small-molecule microarray, hLULL1 lysate binding, 635 nm fluorescence; higher = more signal.
The nature of experiment [16]: optical density change of DRC41 E. coli – strain DRC41, OD650, 24 h, E. coli filamentation project, primary screen (AID 1093).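 Also: MC1000 strain lacking acrAB efflux and sulA so SOS filamentation is blocked; test concentration not given here.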 As to conditions: E. coli DRC41 growth, higher = more signal, called active from +8 up or from −8 down.
A short description of experiment [17]: probe aLefty2 binding to arrayed compounds – biochemical, biotinylated probe, 635/667 nm fluorescence, primary screen (AID 1094).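 Also: score merges spot fluorescence near 667 nm with spot signal-to-noise ratio.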 As to conditions: small-molecule microarray, higher = more signal.
The subject of experiment [18] is Noggin (protein binding on small-molecule microarray). The experiment is described as follows: small molecules binding Noggin protein – biochemical, 635/667 nm fluorescence, primary screen (AID 1095).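 Also: score merges 667 nm feature fluorescence with signal to noise over triplicate slides.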 As to conditions: 635 nm fluorescence, higher = more signal.
Experiment [19] concerns the target Neurogenic locus notch homolog protein 3 (Homo sapiens) (UniProt Q9UM47). The experiment is described as follows: small molecules binding NOTCH3 protein – biochemical, 635/667 nm fluorescence, primary screen (AID 1096). To be noted: small-molecule microarray, 635 nm fluorescence, higher = more signal.
Experiment [20] is described as follows: probe aEGFR binding to arrayed compounds – biochemical, biotinylated probe, 635/667 nm fluorescence, primary screen (AID 1097).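 Also: probe is a biotinylated anti-EGFR antibody binding compounds printed on slides; score combines fluorescence near 667 nm and signal to noise of each spot.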 To be noted: small-molecule microarray, higher = more signal.

Neurogenic locus notch homolog protein 3 (Homo sapiens), sequence (Q9UM47 whole entry, looked up): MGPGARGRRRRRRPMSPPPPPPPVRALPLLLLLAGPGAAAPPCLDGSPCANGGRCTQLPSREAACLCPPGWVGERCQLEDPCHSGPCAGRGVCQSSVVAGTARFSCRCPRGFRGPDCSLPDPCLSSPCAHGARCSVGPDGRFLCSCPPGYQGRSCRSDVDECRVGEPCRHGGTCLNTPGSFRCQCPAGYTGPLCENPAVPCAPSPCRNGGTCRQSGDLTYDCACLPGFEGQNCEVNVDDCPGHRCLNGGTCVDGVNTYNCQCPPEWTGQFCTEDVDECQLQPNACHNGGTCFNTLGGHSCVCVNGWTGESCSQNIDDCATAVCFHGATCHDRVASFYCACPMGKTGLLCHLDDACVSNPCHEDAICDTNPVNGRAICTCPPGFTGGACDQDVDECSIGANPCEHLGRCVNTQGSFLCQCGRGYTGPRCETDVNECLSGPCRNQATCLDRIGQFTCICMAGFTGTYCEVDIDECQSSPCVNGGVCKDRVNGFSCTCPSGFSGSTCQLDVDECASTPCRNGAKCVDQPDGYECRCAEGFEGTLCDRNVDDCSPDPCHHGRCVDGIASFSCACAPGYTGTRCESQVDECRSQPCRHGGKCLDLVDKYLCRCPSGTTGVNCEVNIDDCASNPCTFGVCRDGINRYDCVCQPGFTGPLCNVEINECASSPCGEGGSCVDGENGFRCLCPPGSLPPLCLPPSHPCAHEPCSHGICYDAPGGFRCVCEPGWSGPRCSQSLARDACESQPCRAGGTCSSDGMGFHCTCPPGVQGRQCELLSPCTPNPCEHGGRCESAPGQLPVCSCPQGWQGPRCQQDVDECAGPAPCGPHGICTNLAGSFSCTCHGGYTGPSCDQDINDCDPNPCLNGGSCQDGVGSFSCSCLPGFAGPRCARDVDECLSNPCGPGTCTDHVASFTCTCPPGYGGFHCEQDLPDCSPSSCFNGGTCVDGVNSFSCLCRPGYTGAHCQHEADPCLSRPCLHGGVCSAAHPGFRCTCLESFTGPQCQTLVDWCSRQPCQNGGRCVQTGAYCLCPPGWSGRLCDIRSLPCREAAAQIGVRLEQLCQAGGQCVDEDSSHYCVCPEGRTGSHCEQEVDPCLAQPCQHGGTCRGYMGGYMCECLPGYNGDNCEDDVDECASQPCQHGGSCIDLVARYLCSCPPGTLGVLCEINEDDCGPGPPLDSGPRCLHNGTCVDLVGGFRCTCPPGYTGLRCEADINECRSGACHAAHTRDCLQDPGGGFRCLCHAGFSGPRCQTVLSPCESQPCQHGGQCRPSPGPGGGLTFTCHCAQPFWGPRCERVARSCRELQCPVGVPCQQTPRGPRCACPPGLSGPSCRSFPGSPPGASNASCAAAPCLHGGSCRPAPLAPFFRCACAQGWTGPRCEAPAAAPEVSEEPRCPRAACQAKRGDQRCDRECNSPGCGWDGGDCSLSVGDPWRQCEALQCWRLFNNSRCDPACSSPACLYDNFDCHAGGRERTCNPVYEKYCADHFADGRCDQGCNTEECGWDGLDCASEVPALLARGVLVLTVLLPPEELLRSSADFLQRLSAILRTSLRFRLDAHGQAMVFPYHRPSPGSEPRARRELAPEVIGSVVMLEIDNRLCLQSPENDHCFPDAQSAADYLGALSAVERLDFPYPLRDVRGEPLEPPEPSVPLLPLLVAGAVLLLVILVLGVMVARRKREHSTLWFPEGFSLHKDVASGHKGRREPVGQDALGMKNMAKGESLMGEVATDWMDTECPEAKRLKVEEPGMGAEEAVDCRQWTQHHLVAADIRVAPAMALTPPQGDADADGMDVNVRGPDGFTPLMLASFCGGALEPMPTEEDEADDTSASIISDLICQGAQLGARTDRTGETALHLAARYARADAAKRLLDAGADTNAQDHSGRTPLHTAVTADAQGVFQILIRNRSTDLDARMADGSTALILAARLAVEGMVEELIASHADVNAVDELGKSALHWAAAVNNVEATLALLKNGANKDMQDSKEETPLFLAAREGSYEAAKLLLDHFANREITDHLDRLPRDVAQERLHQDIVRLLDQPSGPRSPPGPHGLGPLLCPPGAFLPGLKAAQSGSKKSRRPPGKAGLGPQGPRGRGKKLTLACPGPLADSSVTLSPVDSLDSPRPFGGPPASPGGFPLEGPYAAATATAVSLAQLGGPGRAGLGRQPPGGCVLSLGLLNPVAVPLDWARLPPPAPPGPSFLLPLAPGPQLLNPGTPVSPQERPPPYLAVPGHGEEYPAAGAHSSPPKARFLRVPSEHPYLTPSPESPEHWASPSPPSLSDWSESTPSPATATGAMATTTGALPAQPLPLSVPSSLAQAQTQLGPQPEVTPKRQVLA
Neurogenic locus notch homolog protein 2 (Homo sapiens), sequence (Q04721 whole entry, looked up, canonical isoform): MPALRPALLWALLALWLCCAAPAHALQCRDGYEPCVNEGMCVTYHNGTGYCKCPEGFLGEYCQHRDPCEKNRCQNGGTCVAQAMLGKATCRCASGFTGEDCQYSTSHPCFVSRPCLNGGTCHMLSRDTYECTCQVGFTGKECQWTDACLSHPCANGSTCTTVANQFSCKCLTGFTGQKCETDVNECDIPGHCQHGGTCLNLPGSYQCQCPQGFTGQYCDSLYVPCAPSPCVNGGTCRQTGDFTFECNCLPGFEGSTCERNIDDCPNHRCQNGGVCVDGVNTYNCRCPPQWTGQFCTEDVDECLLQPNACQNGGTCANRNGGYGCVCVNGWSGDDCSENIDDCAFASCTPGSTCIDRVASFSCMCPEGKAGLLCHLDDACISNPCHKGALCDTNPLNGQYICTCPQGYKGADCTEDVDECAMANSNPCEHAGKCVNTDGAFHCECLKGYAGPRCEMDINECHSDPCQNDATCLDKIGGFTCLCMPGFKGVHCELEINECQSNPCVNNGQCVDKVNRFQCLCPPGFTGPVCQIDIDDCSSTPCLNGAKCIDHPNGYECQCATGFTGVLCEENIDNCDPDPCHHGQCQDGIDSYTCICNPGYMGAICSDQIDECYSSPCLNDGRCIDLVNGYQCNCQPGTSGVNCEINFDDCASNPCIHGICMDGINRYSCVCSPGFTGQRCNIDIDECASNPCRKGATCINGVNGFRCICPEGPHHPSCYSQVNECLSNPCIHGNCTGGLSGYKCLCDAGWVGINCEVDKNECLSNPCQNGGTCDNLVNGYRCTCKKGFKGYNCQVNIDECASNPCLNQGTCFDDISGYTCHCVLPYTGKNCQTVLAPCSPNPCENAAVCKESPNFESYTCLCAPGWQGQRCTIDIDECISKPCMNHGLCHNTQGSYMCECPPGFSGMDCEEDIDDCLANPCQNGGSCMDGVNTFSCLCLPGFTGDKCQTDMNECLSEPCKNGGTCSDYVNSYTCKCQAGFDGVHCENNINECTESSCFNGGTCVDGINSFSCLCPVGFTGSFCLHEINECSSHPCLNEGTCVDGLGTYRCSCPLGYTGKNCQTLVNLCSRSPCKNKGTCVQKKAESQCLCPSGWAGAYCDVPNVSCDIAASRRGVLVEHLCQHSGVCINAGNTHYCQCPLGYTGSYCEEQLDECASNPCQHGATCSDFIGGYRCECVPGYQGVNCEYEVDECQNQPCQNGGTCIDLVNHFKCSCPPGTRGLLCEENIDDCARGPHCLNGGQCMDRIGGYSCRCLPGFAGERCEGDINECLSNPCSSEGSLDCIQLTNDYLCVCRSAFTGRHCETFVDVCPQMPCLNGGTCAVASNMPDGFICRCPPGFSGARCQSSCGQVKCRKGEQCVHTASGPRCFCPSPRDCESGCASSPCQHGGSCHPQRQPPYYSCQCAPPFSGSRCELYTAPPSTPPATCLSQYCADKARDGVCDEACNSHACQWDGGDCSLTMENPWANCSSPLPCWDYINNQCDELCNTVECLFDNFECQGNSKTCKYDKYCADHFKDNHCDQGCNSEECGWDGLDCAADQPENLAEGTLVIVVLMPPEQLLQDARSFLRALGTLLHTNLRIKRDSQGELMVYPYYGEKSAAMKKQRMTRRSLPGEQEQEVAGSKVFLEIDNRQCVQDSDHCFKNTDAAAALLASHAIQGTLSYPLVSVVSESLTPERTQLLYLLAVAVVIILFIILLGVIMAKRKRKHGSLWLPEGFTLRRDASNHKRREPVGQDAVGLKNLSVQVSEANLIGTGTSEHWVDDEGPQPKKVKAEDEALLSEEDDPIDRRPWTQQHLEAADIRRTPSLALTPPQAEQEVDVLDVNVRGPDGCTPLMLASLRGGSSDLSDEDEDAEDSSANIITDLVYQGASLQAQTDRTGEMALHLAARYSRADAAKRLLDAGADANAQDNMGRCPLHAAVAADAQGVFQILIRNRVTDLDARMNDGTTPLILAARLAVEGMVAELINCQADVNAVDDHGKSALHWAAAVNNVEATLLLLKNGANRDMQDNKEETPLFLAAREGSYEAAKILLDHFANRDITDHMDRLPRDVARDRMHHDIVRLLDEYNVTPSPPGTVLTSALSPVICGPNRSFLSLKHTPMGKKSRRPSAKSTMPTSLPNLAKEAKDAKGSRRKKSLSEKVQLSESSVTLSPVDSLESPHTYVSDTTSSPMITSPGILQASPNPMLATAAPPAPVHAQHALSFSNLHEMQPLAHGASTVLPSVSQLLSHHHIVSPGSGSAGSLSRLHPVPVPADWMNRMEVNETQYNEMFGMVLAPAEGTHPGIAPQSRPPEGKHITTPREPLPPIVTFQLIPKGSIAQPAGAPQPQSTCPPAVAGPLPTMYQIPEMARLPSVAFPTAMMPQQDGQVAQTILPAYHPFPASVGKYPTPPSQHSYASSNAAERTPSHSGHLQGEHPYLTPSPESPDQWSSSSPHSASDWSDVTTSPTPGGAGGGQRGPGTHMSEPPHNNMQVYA

`CC(C)C(=C=CC[C@H](O)c1ccc(CO)o1)CCO`: the composite z-score in experiment [1] is 0.0959; in [2], 1.5; in experiment [3], -0.141; in experiment [4], 0.153; in experiment [5], -0.57; in experiment [6] it was 1.57. Further, the composite z-score was 1.16 in experiment [7]; 0.164 in experiment [9]; -0.202 in [10]; 1.52 in experiment [11]; 1.51 in [15]; -0.28 in [17]. Besides, the composite z-score is 0.679 in experiment [18], 0.787 in [19] and -0.14 in experiment [20]. Besides, the z-score in experiment [8] is 0.859 (inactive); in experiment [12], -0.0662 (inactive); in experiment [13] it was -0.697 (inactive); in experiment [14] it was -0.536 (inactive); in experiment [16], -0.253 (inactive).
As for `C=C[C@H](C)[C@@H](OC(=O)Nc1ccc(SC)cc1)c1ccc(O)c2ccccc12`, the composite z-score is -0.151 in experiment [1]; 0.152 in experiment [2]; 0.0111 in [3]; 0.358 in experiment [4]; 0.68 in experiment [5]; 0.423 in experiment [6]. Further, the composite z-score in experiment [7] is 1.43; in [9], 0.455; in [10], -0.0994; in [11], 1.28; in experiment [15], 1.89; in [17], -0.0159. The values for the composite z-score in [18], in experiment [19] and in experiment [20] were 0.936, 1.11 and 0.137, respectively. The z-score is 5.42 (inactive) in experiment [8]; -24.3 (active) in experiment [12]; -20.7 (active) in experiment [13]; -1.88 (inactive) in experiment [14]; 1.22 (inactive) in experiment [16].
`COCCCNC(=O)[C@@H]1c2ccccc2C(=O)N(Cc2ccccc2)[C@H]1c1ccc(CO)cc1`: the composite z-score in experiment [1] was 0.0981; in experiment [2] it was 0.361; in experiment [3] it was -0.0952; in experiment [4], 0.12; in experiment [5] it was 0.712; in experiment [6] it was 0.943. Further, the composite z-score in experiment [7] is 0.565; in [9], 0.418; in experiment [10], 0.253; in experiment [11], 0.726; in [15] it was 1.53; in experiment [17], 0.384. The figures for the composite z-score in experiment [18], in experiment [19] and in experiment [20] were 0.525, 0.109 and 0.236, respectively. Moreover, the z-score in [8] was -0.179 (inactive); in experiment [12], -1.29 (inactive); in [13] it was -0.0108 (inactive); in experiment [14], -0.212 (inactive); in experiment [16], -0.167 (inactive).
In the case of `[N-]=[N+]=Nc1ccccc1C[C@@]1(C(=O)N2CCCCC2)N=C(c2ccc(OCCCO)cc2)O[C@@H]1c1ccccc1`, the composite z-score in [1] amounted to 0.155; in [2], 1.1; in experiment [3], 0.0137; in experiment [4], 0.763; in experiment [5], 1.47; in [6] it was 1.74. In addition, the composite z-score in experiment [7] was found to be 1.11; in experiment [9], 0.884; in [10], 0.0873; in experiment [11], 1.14; in [15] it was 2.97; in experiment [17], 0.101. Besides, the composite z-score in experiment [18] is 0.0588; in [19], 1.04; in [20] it was -0.0382. In addition, the z-score is -4.6 (inactive) in [8]; -1.96 (inactive) in experiment [12]; -2.65 (inactive) in experiment [13]; 0.737 (inactive) in [14]; 2.76 (inactive) in experiment [16].
For the compound `CCCCCN1CC=CC23O[C@@H]4C=CCOC(=O)[C@@H]4[C@H]2C(=O)N(C(C)CO)[C@@H]3C1=O` (stereo not given in full), the composite z-score is 0.484 in experiment [1]; 1.52 in experiment [2]; -0.195 in experiment [3]; -0.109 in experiment [4]; -0.825 in experiment [5]; 0.913 in [6]. For the same compound, the composite z-score in [7] is 1.49; in experiment [9], -0.637; in experiment [10], -0.399; in [11], -0.508; in experiment [15], -0.952; in experiment [17], -0.174. The composite z-score in experiment [18] is -1; in experiment [19], -0.553; in experiment [20] it was -0.296. For the same compound, the z-score in experiment [8] was -0.02 (inactive); in experiment [12], -0.076 (inactive); in [13], -0.226 (inactive); in experiment [14] it was 0.0795 (inactive); in experiment [16], 0.266 (inactive).
